# Laboratory results published in PubChem BioAssay (Tox21).
# Records with an inconclusive call do not appear. Entries that show only a call come without a potency. Calls of active or inactive are those of the source. The call rests on the fitted dose curve; in most records, active means well fitted cell-killing curve with a large enough effect in the repeat runs; inconclusive means weak or mixed curves; inactive means flat fitted curve, though single readings scatter.
# Assay: qHTS RealTime-Glo MT Cell Viability Assay in HepG2 cells - 16 hour (AID 1224885); further: nearly all actives have a fitted effect of over 50% in size
# Settings: RealTime-Glo luminescence; series mostly up to 76.8 µM
# Source text: U.S. Tox21 Program National Center for Advancing Translational Sciences [NCATS] NIH Chemical Genomics Center [NCGC] U.S. Environmental Protection Agency [EPA] National Institutes of Environmental Health Sciences [NIEHS] National Toxicology Program [NTP] U.S. Food and Drug Administration [FDA] Tox21 Assay Overview: Measure of cell viability is critical in the cell-base assay. Analysis of cell viability is necessary for the characterization of cell responses to cytotoxic drugs and environmental stress. A RealTime-Glo MT Cell Viability Assay to monitor cell viability in real time of continues cell culture during 40 hours of compound treatment was used to screen Tox21 10K library compounds in HepG2 cells. The RealTime-Glo MT Cell Viability Assay is a nonlytic, homogeneous, bioluminescent method to measure cell viability in real time using a simple, plate-based method. The assay involves adding NanoLuc luciferase and a cell-permeant prosubstrate to cells in culture. Viable cells reduce the proprietary prosubstrate to generate a substrate for NanoLuc luciferase. This substrate diffuses from cells into the surrounding culture medium, where it is rapidly used by the NanoLuc Enzyme to produce a luminescent signal. The signal correlates with the number of viable cells, making the assay well suited for cytotoxicity studies.
# Tox21 Assay Protocol Summary: The mixture of HepG2 cell suspension and reagents were dispensed at 600cells/6 ul/well in 1536-well tissue culture treated black solid bottom plates using a Multidrop dispenser. After the assay plates were incubated at a 37 C/5% CO2 incubator for 5 hours, 23 nL of compounds dissolved in DMSO, positive and negative controls was transferred to the assay plate by a pintool work station. The plates were incubated at 37 C for 40 hours. The luminescence intensity were measured at 0h, 8h, 16h, 24h, 32h and 40h time points using ViewLux plate reader during compound treatment.
# Potency means the concentration at half of the fitted maximal effect.
row,Structure (SMILES),Potency
1,CCC1(c2ccccc2)C(=O)NC(=O)NC1=O,inactive
2,COc1ccc(C(=O)N2CCCC2=O)cc1,inactive
3,NC(=S)C(N)=S,inactive
4,CCC(C)n1c(=O)[nH]c(C)c(Br)c1=O (stereo not given),inactive
5,COc1ccc2c(c1OC)CN1CCc3cc4c(cc3C1C2)OCO4 (stereo not given),inactive
6,O=C(O)c1cccc(Cl)c1,inactive
7,CN1CCN(C(=O)O[C@H]2c3nccnc3C(=O)N2c2ccc(Cl)cn2)CC1,inactive
8,COc1cc2c(cc1OC)[C@@]13CCN4CC5=CCO[C@H]6CC(=O)N2[C@H]1[C@H]6[C@H]5C[C@H]43,inactive
9,O=CNC(N1CCN(C(NC=O)C(Cl)(Cl)Cl)CC1)C(Cl)(Cl)Cl (stereo not given),inactive
10,Cc1ccccc1CO[C@@H]1C[C@@]2(C(C)C)CC[C@]1(C)O2,inactive
11,ClCC(Cl)(Cl)Cl,inactive
12,CC(=O)C(Cl)Cl,inactive
13,Cc1ncc2n1-c1ccc(Cl)cc1C(c1ccccc1F)=NC2,inactive
14,O=C(CCN1CC1)OCC(CO)(COC(=O)CCN1CC1)COC(=O)CCN1CC1,inactive
15,N#CC(CCc1ccc(Cl)cc1)(Cn1cncn1)c1ccccc1 (stereo not given),27.5 µM (active)
16,CCCCC(=O)Cl,inactive
17,CC1=C(C(=O)Nc2ccccc2)S(=O)(=O)CCO1,inactive
18,BrCCCCCCBr,inactive
19,CC1CCC(=O)O1 (stereo not given),inactive
20,CC(C)(C)OC(=O)c1ncn2c1[C@@H]1CCCN1C(=O)c1c(Br)cccc1-2,inactive

row,Structure (SMILES),Potency
1,O=S(=O)(O)C(F)(F)C(F)(F)C(F)(F)C(F)(F)C(F)(F)C(F)(F)F,inactive
2,CCCCOC(=O)c1ccccc1C(=O)O,inactive
3,C[N+](=O)[O-],inactive
4,OCCBr,inactive
5,CC1CCCCC1NC(=O)Nc1ccccc1 (stereo not given),inactive
6,ClC(Cl)Br,inactive
7,ClC(Cl)C(Cl)Cl,inactive
8,CC(=O)Nc1cc([As](=O)(O)O)ccc1O,inactive
9,C(CCOCC1CO1)COCC1CO1 (stereo not given),inactive
10,COc1cccc2c1cc([N+](=O)[O-])c1c(C(=O)O)cc3c(c12)OCO3,inactive
11,CCOP(=S)(OCC)SCSP(=S)(OCC)OCC,inactive
12,CC(CCc1ccccc1)NC(C)C(O)c1ccc(O)cc1 (stereo not given),inactive
13,CCCCc1c(C)nc(NCC)[nH]c1=O,inactive
14,CCOP(=O)(N=C1SCCS1)OCC,inactive
15,CCC(Cl)[N+](=O)[O-] (stereo not given),inactive
16,CCN(CC)CCOC(=O)C(C)(c1ccccc1)c1ccccc1,inactive
17,O=C(Cc1ccccc1)OCc1ccccc1,inactive
18,CN(N=O)C(N)=O,inactive
19,CCCCCCBr,inactive
20,CC(C)NCC(O)c1ccc(N)c(C#N)c1 (stereo not given),inactive
